Experimental data published in PubChem BioAssay AID1159580 (chemical genetic matrix, 2015).
Screen size: about 5,500 compounds; about 2,000 (36%) were called active. About 18% were inconclusive and are not listed. No stated cut-off is given here; in the data, active means normalized growth mostly below about 0.91 (no sharp cut-off); inconclusive means no clear call, values can overlap the other calls; inactive means mostly above about 0.92. Some of the results follow.

Experiment: chemical genetic growth profiling, strain panel (AID 1159580);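 further: tested at 20 µM; growth read once vehicle control cultures reached saturation at 30 °C; 1 = growth at the plate median or of vehicle wells; lower values mean less growth of the strain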
Conditions: S. cerevisiae deletion strains, growth OD
[1] = locus YAL021C, strain ccr4, hits give low values
[2] = locus YAL026C, strain drs2, hits give low values
[3] = locus YAL030W, strain snc1, hits give low values
[4] = locus YBL061C, strain skt5, hits give low values
[5] = locus YBR009C, strain hhf1, hits give low values
[6] = locus YBR023C, strain chs3, hits give low values
[7] = locus YBR171W, strain sec66, hits give low values
[8] = locus YBR231C, strain swc5, hits give low values
[9] = locus YBR279W, strain paf1, hits give low values
[10] = locus YCL011C, strain gbp2, hits give low values
[11] = locus YCL016C, strain dcc1, hits give low values
[12] = locus YCL069W, strain vba3, hits give low values
[13] = locus YCR088W, strain abp1, hits give low values
[14] = locus YDL005C, strain med2, hits give low values
[15] = locus YDL040C, strain nat1, hits give low values
[16] = locus YDR001C, strain nth1, hits give low values
[17] = locus YDR069C, strain doa4, hits give low values
[18] = locus YDR137W, strain rgp1, hits give low values
[19] = locus YDR159W, strain sac3, hits give low values
[20] = locus YDR297W, strain sur2, hits give low values
[21] = locus YDR334W, strain swr1, hits give low values
[22] = locus YDR335W, strain msn5, hits give low values
[23] = locus YDR392W, strain spt3, hits give low values
[24] = locus YEL003W, strain gim4, hits give low values
[25] = locus YEL037C, strain rad23, hits give low values
[26] = locus YEL061C, strain CIN8 (second series), hits give low values
[27] = locus YER015W, strain faa2, hits give low values
[28] = locus YER016W, strain bim1, hits give low values
[29] = locus YER111C, strain swi4, hits give low values
[30] = locus YER155C, strain BEM2 (second series), hits give low values
[31] = locus YFR010W, strain ubp6, hits give low values
[32] = locus YGL167C, strain pmr1, hits give low values
[33] = locus YGL173C, strain kem1, hits give low values
[34] = locus YGL227W, strain vid30, hits give low values
[35] = locus YGL240W, strain doc1, hits give low values
[36] = locus YGL253W, strain hxk2, hits give low values
[37] = locus YHR013C, strain ard1, hits give low values
[38] = locus YHR027C, strain rpn1, hits give low values
[39] = locus YHR030C, strain SLT2, hits give low values
[40] = locus YHR079C, strain IRE1, hits give low values
[41] = locus YHR142W, strain chs7, hits give low values
[42] = locus YJL092W, strain hpr5, hits give low values
[43] = locus YJL095W, strain BCK1 (second series), hits give low values
[44] = locus YJL095W, strain BCK1, hits give low values
[45] = locus YJL115W, strain asf1, hits give low values
[46] = locus YJL129C, strain trk1, hits give low values
[47] = locus YJL154C, strain vps35, hits give low values
[48] = locus YJL164C, strain tpk1, hits give low values
[49] = locus YJL166W, strain qcr8, hits give low values
[50] = locus YJL187C, strain SWE1, hits give low values
[51] = locus YJR066W, strain TOR1, hits give low values
[52] = locus YKL160W, strain elf1, hits give low values
[53] = locus YKR026C, strain gcn3, hits give low values
[54] = locus YKR091W, strain srl3, hits give low values
[55] = locus YLL001W, strain dnm1, hits give low values
[56] = locus YLL026W, hits give low values
[57] = locus YLL041C, strain sdh2, hits give low values
[58] = locus YLR027C, strain aat2, hits give low values
[59] = locus YLR113W, strain HOG1, hits give low values
[60] = locus YLR221C, strain rsa3, hits give low values
[61] = locus YLR258W, strain gsy2, hits give low values
[62] = locus YLR262C, strain YPT6 (second series), hits give low values
[63] = locus YLR320W, strain mms22, hits give low values
[64] = locus YLR342W, strain FKS1, hits give low values
[65] = locus YLR357W, strain rsc2, hits give low values
[66] = locus YLR370C, strain arc18, hits give low values
[67] = locus YLR384C, strain iki3, hits give low values
[68] = locus YML120C, strain ndi1, hits give low values
[69] = locus YMR058W, strain fet3, hits give low values
[70] = locus YMR125W, strain sto1, hits give low values
[71] = locus YMR129W, hits give low values
[72] = locus YMR205C, strain PFK2, hits give low values
[73] = locus YMR231W, strain pep5, hits give low values
[74] = locus YNL071W, strain lat1, hits give low values
[75] = locus YNL183C, strain NPR1, hits give low values
[76] = locus YNL209W, strain ssb2, hits give low values
[77] = locus YNL248C, strain rpa49, hits give low values
[78] = locus YNL322C, strain KRE1 (second series), hits give low values
[79] = locus YNR049C, strain mso1, hits give low values
[80] = locus YOR001W, strain rrp6, hits give low values
[81] = locus YOR070C, strain gyp1, hits give low values
[82] = locus YOR080W, strain dia2, hits give low values
[83] = locus YOR083W, strain WHI5, hits give low values
[84] = locus YOR106W, strain vam3, hits give low values
[85] = locus YOR231W, strain MKK1, hits give low values
[86] = locus YOR265W, strain rbl2, hits give low values
[87] = locus YOR270C, strain vph1, hits give low values
[88] = locus YOR290C, strain snf2, hits give low values
[89] = locus YPL051W, strain arl3, hits give low values
[90] = locus YPL078C, strain atp4, hits give low values
[91] = locus YPL106C, strain sse1, hits give low values
[92] = locus YPL240C, strain hsp82, hits give low values
[93] = locus YPL256C, strain CLN2, hits give low values
[94] = locus YAL013W, strain DEP1, hits give low values
[95] = locus YDR150W, strain NUM1, hits give low values
[96] = locus YGR078C, strain PAC10, hits give low values
[97] = locus YJR075W, strain HOC1, hits give low values
[98] = locus YMR263W, strain SAP30, hits give low values
[99] = locus YNL153C, strain GIM3, hits give low values
[100] = locus YNL322C, strain KRE1, hits give low values
[101] = locus YPL055C, strain LGE1, hits give low values
[102] = locus YPL241C, strain CIN2, hits give low values
[103] = locus YAL040C, strain CLN3, hits give low values
[104] = locus YDR363W, strain ESC2, hits give low values
[105] = locus YER002W, strain NOP16, hits give low values
[106] = locus YMR307W, strain GAS1, hits give low values
[107] = locus YNL175C, strain NOP13, hits give low values
[108] = locus YNL197C, strain WHI3, hits give low values
[109] = locus YNL224C, strain SQS1, hits give low values
[110] = locus YOR083W, strain WHI5 (second series), hits give low values

Measured: normalized growth

Cc1ncc(CO)c(CO)c1O
inactive: [1] 1.02 | [2] 1.02 | [3] 1.03 | [4] 1.02 | [5] 1.01 | [6] 1.03 | [7] 1.04 | [8] 1.02 | [9] 1.01 | [10] 1.02 | [11] 1.01 | [12] 1.04 | [13] 1.01 | [14] 1.03 | [15] 1.02 | [16] 1.03 | [17] 1.03 | [18] 1.03 | [19] 1 | locus YDR195W, strain ref2 1.03 | [20] 1.03 | [21] 1.03 | [22] 1.02 | [23] 1.01 | [24] 1.02 | [25] 1.02 | [26] 1.02 | [27] 1.03 | [28] 1 | [29] 1.02 | [30] 1.07 | [31] 1.02 | [32] 1.03 | [33] 1.04 | [34] 1.02 | [35] 1.01 | [36] 1.03 | [37] 1.03 | [38] 1.02 | [39] 0.956 | [40] 0.98 | [41] 1.02 | [42] 1.01 | [43] 1.02 | [44] 0.973 | [45] 1.03 | [46] 1.04 | [47] 1.03 | [48] 1.01 | [49] 1.02 | [50] 1.03 | [51] 0.911 | [52] 1.01 | [53] 1.02 | [54] 1.02 | [55] 0.999 | [56] 1.02 | [57] 1.02 | [58] 1.01 | [59] 0.962 | [60] 1 | [61] 1.02 | [62] 1.04 | [63] 1.04 | [64] 1.02 | [65] 1 | [66] 1.03 | [67] 1.02 | [68] 1.02 | [69] 1.02 | [70] 1.01 | [71] 1.02 | [72] 1.05 | [73] 1.03 | [74] 1.02 | [75] 0.927 | [76] 1.03 | [77] 1.03 | [78] 1.04 | [79] 1.03 | [80] 1.03 | [81] 1.03 | [82] 1.04 | [83] 0.975 | [84] 1.03 | [85] 0.957 | [86] 1.03 | [87] 1.08 | [88] 1.02 | [89] 1.02 | [90] 1.02 | [91] 1.04 | [92] 1.04 | [93] 0.975

CC(=O)C1=C(C)Nc2ccccc2S1
active: locus YLR085C, strain ARP6, hits give low values 0.622 | [98] 0.852 | locus YNR030W, strain Alg12, hits give low values 0.804 | [102] 0.849 | locus YPR135W, strain CTF4, hits give low values 0.623
inactive: [94] 0.959 | locus YBR229C, strain ROT2, hits give low values 0.949 | locus YDL101C, strain DUN1, hits give low values 0.938 | [95] 0.911 | locus YEL061C, strain CIN8, hits give low values 0.943 | [96] 0.982 | locus YGR229C, strain SMI1, hits give low values 1.02 | [39] 0.922 | locus YHR087W, strain rtc3, hits give low values 1.01 | [50] 0.954 | [97] 0.974 | locus YLR039C, strain RIC1, hits give low values 0.978 | locus YLR058C, strain SHM2 (second series), hits give low values 0.987 | locus YLR262C, strain YPT6, hits give low values 1.03 | locus YML094W, strain GIM5, hits give low values 0.888 | locus YMR219W, strain ESC1, hits give low values 0.971 | [99] 0.963 | locus YNL298W, strain CLA4 (second series), hits give low values 0.857 | [100] 1.02 | [101] 0.795

CCCN(CCC)C(=O)Cc1c(-c2ccc(Cl)cc2)nc2c(Cl)cc(Cl)cn12
inactive: [103] 1 | [104] 1.01 | [105] 1.05 | [106] 1 | locus YNL128W, strain TEP1, hits give low values 1.01 | [99] 1.02 | [107] 1.03 | [108] 1.03 | [109] 1.01 | [100] 0.985 | [110] 1.08 | [102] 0.992

CC(C)c1cccc(C(C)C)c1O
inactive: [94] 1.01 | [1] 1 | [2] 0.993 | [3] 0.985 | [103] 0.998 | [4] 0.983 | [5] 0.966 | [6] 0.977 | [7] 0.987 | [8] 0.997 | [9] 0.992 | [10] 0.991 | [11] 0.976 | locus YCL061C, strain MRC1 (second series), hits give low values 0.988 | locus YCL061C, strain MRC1, hits give low values 0.991 | [12] 0.992 | [13] 0.996 | [14] 0.984 | [15] 0.976 | [16] 0.994 | [17] 0.981 | [18] 0.966 | [95] 0.993 | [19] 0.982 | locus YDR195W, strain ref2 0.951 | [20] 0.988 | [21] 0.988 | [22] 0.993 | [104] 0.973 | [23] 0.869 | [24] 0.99 | [25] 0.986 | [26] 0.986 | [105] 0.986 | [27] 0.983 | [28] 0.979 | [29] 0.973 | [30] 0.996 | [31] 0.978 | [32] 0.972 | [33] 0.98 | [34] 0.988 | [35] 0.983 | [36] 0.997 | [96] 1 | [37] 1.03 | [38] 0.99 | [39] 0.94 | [40] 0.954 | [41] 1.01 | [42] 0.992 | [43] 0.993 | [44] 0.992 | [45] 0.983 | [46] 0.992 | [47] 0.99 | [48] 0.979 | [49] 0.986 | [50] 0.994 | [51] 0.935 | [97] 1 | [52] 1 | [53] 0.953 | [54] 0.984 | [55] 0.988 | [56] 0.988 | [57] 0.996 | [58] 0.993 | [59] 0.996 | [60] 1.01 | [61] 0.991 | [62] 0.97 | [63] 0.935 | [64] 0.986 | [65] 0.939 | [66] 0.996 | [67] 0.971 | [68] 0.98 | [69] 0.996 | [70] 0.988 | [71] 1 | [72] 0.941 | [73] 0.992 | [98] 1 | [106] 1 | [74] 0.996 | [99] 1.01 | [107] 1.03 | [75] 0.942 | [108] 1 | [76] 0.992 | [109] 1.02 | [77] 1.01 | [78] 0.981 | [100] 1.01 | [79] 0.983 | [80] 0.997 | [81] 0.99 | [82] 0.984 | [110] 1.02 | [83] 1.01 | [84] 0.991 | [85] 0.914 | [86] 0.991 | [87] 0.993 | [88] 0.918 | [89] 1 | [101] 0.999 | [90] 0.994 | [91] 0.951 | [92] 1.01 | [102] 1.01 | [93] 0.929
